What all share (assay): universal protein binding microarray (PBM); transcription factors of Arabidopsis thaliana; high values mean tight binding
In test [1] the target is T1, GST-ANAC092(1-176) (Arabidopsis thaliana, UniProt Q9FKA0 1-176).
T1 sequence: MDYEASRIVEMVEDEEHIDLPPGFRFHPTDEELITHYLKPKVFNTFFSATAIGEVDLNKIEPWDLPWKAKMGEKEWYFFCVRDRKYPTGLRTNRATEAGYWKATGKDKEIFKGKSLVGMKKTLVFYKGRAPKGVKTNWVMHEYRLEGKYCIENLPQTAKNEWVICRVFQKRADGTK
As to conditions: protein: recombinant; tags: GST; chain copies: 2; dsDNA, one strand shown. The procedure, abridged:
(§1)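 Each value is a normalised enrichment score (E-score) describing binding. The GST-tagged proteins, NAC-domain, full-length or DNA-binding-domain, were induced in cells (zinc-finger proteins with zinc acetate added) and purified on glutathione–Sepharose 4B. They were applied at 200 to 500 nM final, in duplicate, to double-stranded custom all-10-mer Agilent 4 × 180K arrays, and gapped and ungapped 8-mers were scored.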

In test [2] the target is T2, GST-ANAC019 NAC domain (Arabidopsis thaliana, UniProt Q9C932 14-162).
T2 sequence: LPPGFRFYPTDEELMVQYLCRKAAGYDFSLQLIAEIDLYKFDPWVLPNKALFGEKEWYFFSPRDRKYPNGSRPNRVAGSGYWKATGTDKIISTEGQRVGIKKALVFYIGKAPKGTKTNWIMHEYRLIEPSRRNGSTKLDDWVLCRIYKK
Conditions: protein: recombinant; tags: GST; chain copies: 2; dsDNA, one strand shown. The procedure, abridged: as §1

Test [3] has as its target T3, GST-ANAC055(1-171) (Arabidopsis thaliana, UniProt Q9LDY8 1-171).
T3 sequence: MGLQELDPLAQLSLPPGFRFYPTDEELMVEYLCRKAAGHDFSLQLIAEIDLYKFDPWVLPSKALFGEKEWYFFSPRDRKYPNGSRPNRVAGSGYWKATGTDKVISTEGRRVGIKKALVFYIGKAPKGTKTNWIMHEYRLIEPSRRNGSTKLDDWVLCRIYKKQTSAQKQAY
Conditions: protein: recombinant; tags: GST; chain copies: 2; dsDNA, one strand shown. The procedure, abridged:
as §1

Test [4] concerns the target T4, GST-ATAF1 NAC domain (Arabidopsis thaliana, UniProt Q39013 7-158).
T4 sequence: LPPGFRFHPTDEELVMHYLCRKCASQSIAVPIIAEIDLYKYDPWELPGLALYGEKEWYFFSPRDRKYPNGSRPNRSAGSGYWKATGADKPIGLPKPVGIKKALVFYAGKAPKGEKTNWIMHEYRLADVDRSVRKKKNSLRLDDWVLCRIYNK
Conditions: protein: recombinant; tags: GST; chain copies: 2; dsDNA, one strand shown. The procedure, abridged: as §1

The target of test [5] is T5, GST-ANAC092(1-285) full length (Arabidopsis thaliana, UniProt Q9FKA0 1-285).
T5 sequence: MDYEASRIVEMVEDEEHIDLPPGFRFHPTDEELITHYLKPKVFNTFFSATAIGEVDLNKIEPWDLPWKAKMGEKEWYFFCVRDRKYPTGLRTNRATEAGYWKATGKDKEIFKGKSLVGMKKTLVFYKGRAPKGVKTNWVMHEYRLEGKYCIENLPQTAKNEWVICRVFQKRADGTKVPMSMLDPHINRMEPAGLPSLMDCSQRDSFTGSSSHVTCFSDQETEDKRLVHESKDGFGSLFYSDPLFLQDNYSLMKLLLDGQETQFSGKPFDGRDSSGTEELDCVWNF
Conditions: protein: recombinant; tags: GST; chain copies: 2; dsDNA, one strand shown. In outline: as §1

The target in test [6] is T6, GST-NAP(1-166) (Arabidopsis thaliana, UniProt O49255 1-166).
T6 sequence: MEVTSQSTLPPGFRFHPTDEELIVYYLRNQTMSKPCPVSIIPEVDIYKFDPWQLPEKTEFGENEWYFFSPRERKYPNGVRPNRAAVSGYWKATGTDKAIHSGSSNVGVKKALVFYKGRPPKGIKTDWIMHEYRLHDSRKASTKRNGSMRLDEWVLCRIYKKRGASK
As to conditions: protein: recombinant; tags: GST; chain copies: 2; dsDNA, one strand shown. In outline: as §1

For test [7], the target named is T7, GST-NTL8 NAC domain (Arabidopsis thaliana, UniProt Q9XIN7 14-156).
T7 sequence: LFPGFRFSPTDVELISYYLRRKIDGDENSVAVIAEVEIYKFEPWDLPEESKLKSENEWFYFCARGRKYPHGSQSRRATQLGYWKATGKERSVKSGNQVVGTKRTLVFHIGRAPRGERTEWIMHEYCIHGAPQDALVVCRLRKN
As to conditions: protein: recombinant; tags: GST; chain copies: 2; dsDNA, one strand shown. The procedure, abridged:
as §1

The target of test [8] is T8, GST-VND3 NAC domain (Arabidopsis thaliana, UniProt Q9FH59 12-162).
T8 sequence: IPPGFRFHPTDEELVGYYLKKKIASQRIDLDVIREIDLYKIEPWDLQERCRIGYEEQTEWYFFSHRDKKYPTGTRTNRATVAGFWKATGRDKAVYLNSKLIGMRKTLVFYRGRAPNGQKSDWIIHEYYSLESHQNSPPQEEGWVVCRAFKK
As to conditions: protein: recombinant; tags: GST; chain copies: 2; dsDNA, one strand shown. In outline: as §1

Test [9] concerns the target T9, GST-VND7 NAC domain (Arabidopsis thaliana, UniProt Q9C8W9 9-158).
T9 sequence: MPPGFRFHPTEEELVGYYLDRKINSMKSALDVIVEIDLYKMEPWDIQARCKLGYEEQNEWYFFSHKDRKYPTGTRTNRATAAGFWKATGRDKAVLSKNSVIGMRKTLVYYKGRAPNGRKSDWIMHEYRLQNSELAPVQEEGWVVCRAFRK
Conditions: protein: recombinant; tags: GST; chain copies: 2; dsDNA, one strand shown. The procedure, abridged:
as §1

The target of test [10] is GST-WRKY1(266-371) (Arabidopsis thaliana, UniProt Q9SI37 266-371). As to conditions: protein: recombinant; tags: GST; dsDNA, one strand shown. The procedure, abridged: as §1
Sequence of GST-WRKY1(266-371) (Q9SI37 266-371): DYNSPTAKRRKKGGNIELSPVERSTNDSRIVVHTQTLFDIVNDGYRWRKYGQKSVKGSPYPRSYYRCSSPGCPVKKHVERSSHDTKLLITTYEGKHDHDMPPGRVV
The target of test [11] is T10, GST-SND1(1-203) (Arabidopsis thaliana, UniProt Q9LPI7 1-203).
T10 sequence: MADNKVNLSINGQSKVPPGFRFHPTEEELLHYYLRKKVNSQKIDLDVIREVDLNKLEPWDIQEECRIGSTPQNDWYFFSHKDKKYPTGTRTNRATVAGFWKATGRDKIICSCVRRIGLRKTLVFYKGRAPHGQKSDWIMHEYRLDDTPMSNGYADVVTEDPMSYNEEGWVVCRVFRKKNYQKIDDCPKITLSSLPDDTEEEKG
Conditions: protein: recombinant; tags: GST; chain copies: 2; dsDNA, one strand shown. In outline:
as §1

For test [12], the target named is T11, GST-NST2(1-184) (Arabidopsis thaliana, UniProt Q9M274 1-184).
T11 sequence: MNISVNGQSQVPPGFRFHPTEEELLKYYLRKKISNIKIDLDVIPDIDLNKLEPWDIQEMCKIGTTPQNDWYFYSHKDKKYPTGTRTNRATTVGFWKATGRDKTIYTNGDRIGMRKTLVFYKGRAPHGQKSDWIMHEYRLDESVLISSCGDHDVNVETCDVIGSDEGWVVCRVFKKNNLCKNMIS
As to conditions: protein: recombinant; tags: GST; chain copies: 2; dsDNA, one strand shown. In outline:
as §1

In test [13] the target is GST-NTL6(1-168) (Arabidopsis thaliana, UniProt Q9SCK6 1-168). As to conditions: protein: recombinant; tags: GST; chain copies: 2; dsDNA, one strand shown. In outline: as §1
Sequence of GST-NTL6(1-168) (Q9SCK6 1-168): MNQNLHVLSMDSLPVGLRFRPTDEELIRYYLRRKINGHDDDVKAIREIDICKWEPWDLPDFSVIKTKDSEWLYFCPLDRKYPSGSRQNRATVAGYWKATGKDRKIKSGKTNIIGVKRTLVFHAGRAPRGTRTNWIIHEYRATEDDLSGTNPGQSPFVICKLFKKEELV

For the sequence ACTAGTCA, the binding signal in [1] is 0.0862 E-score; in test [2], 0.0985 E-score; in [3], 0.134 E-score; in test [4], 0.0655 E-score; in [5], 0.0648 E-score; in [6] it was 0.0759 E-score. Also, the binding signal is 0.128 E-score in test [7], 0.108 E-score in test [8], 0.0656 E-score in [9] and 0.435 E-score in test [10].

On to CACGCCAG, for which the binding signal in test [1] was determined as 0.385 E-score; in [2], 0.0856 E-score; in test [5] it was 0.429 E-score; in test [11], 0.178 E-score.

Take ACACGACT: the binding signal in [1] worked out at 0.104 E-score; in test [2] it was 0.411 E-score; in test [3] it was 0.364 E-score; in [4], 0.336 E-score; in test [5], 0.171 E-score; in test [6], 0.179 E-score. Further, the binding signal was 0.19 E-score in [12], 0.309 E-score in test [8], 0.265 E-score in [9] and 0.312 E-score in test [10].

For the sequence GTATTGAC, the binding signal came to 0.0776 E-score in test [1]; 0.0594 E-score in test [3]; 0.147 E-score in test [5]; 0.121 E-score in test [6]; 0.0734 E-score in [8]; 0.0877 E-score in [9]. Moreover, the binding signal in [10] was 0.455 E-score.

Take ACCTTACC: the binding signal came out at 0.306 E-score in test [13]; 0.0631 E-score in [4]; 0.111 E-score in test [5]; 0.417 E-score in [7]; 0.152 E-score in test [11].

In the case of ATTTCCTC, the binding signal was determined as 0.148 E-score in test [13], 0.115 E-score in test [12], 0.437 E-score in test [7] and 0.091 E-score in [11].

As to AGGAAATC, the binding signal came to 0.0998 E-score in test [1]; 0.102 E-score in test [13]; 0.0993 E-score in [12]; 0.437 E-score in test [7]; 0.0802 E-score in test [11].

For CTTTTGAC, the binding signal in test [1] worked out at 0.158 E-score; in [13] it was 0.0997 E-score; in test [3] it was 0.114 E-score; in [4], 0.168 E-score; in [5], 0.0903 E-score; in test [8], 0.12 E-score. Also, the binding signal worked out at 0.101 E-score in [9] and 0.448 E-score in test [10].

Regarding CTACGCGA, the values for the binding signal in [5], in test [12] and in test [11] were 0.177 E-score, 0.0539 E-score and 0.417 E-score, respectively.

In the case of AGGAAACC, the binding signal in test [13] turned out to be 0.0999 E-score; in test [5], 0.13 E-score; in [7] it was 0.482 E-score; in test [11], 0.0696 E-score.

Take ACGGCAGT: the binding signal in test [1] worked out at 0.207 E-score; in [2], 0.418 E-score; in test [3] it was 0.311 E-score; in test [4], 0.212 E-score; in test [5] it was 0.263 E-score; in [6] it was 0.0813 E-score. The binding signal came to 0.138 E-score in [12], 0.342 E-score in [8], 0.238 E-score in test [9] and 0.0779 E-score in test [10].

As to AAGTCAAA, the binding signal was 0.0569 E-score in test [1]; 0.135 E-score in test [13]; 0.084 E-score in [2]; 0.16 E-score in test [4]; 0.102 E-score in [6]; 0.0885 E-score in [12]. Besides, the binding signal in test [8] amounted to 0.0889 E-score; in [9], 0.106 E-score; in [10], 0.488 E-score.

For TACGCGAA, the binding signal in test [1] worked out at 0.268 E-score; in test [3], 0.0984 E-score; in [4], 0.119 E-score; in [5] it was 0.368 E-score; in test [6], 0.0761 E-score; in [12] it was 0.185 E-score. In [11], the binding signal was found to be 0.416 E-score.

Consider CTACGCCA, for which the binding signal in test [1] came out at 0.283 E-score; in test [4] it was 0.057 E-score; in [5], 0.34 E-score; in [12] it was 0.147 E-score; in [11], 0.454 E-score.

As to GCTAAGCA, the binding signal in test [13] stood at 0.411 E-score; in test [12], 0.0614 E-score; in test [11] it was 0.155 E-score.

In the case of GGAGGGAA, the binding signal in test [13] turned out to be 0.0867 E-score; in test [2] it was 0.104 E-score; in test [6], 0.074 E-score; in [7], 0.421 E-score; in test [11] it was 0.0554 E-score.

Source of the values: publication PMC4081100, “A DNA-binding-site landscape and regulatory network analysis for NAC transcription factors in Arabidopsis thaliana”.
